The results in this text go back to PubChem BioAssay AID1345085 (National Center for Advancing Translational Sciences (NCATS), 2018).

This experiment has as its system CAOV3. Nature of the experiment: Confirmatory qHTS for gynecologic anti-cancer compounds from libraries of approved drugs and bioactive compounds. Further: nearly all actives have a fitted effect of over 55% in size. The settings on record: gynecologic cancer cell panel viability, ATPlite luminescence, 48 h; series mostly up to 57.6 µM. The gist of the method:
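ATP-based luminescent viability (ATPlite) after 48 h drug treatment at 37 °C, 5% CO2, across 57.5 uM–0.977 nM in 1:3 steps. Cells seeded at 1,000 per well 16 h beforehand; IC50 values computed, HEK 293T as selectivity control.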
In general terms: qHTS replaces the single test concentration by a dilution series.

Molecules are shown by their SMILES. Records with an inconclusive call do not appear. The source made the active and inactive calls. The call rests on the fitted dose curve; in most records, active means well fitted cell-killing curve with a large enough effect; inconclusive means small, poorly fitted or top-dose-only effect, or effect the other way; inactive means no such curve, though single readings can be large or run the other way.
Potency means the concentration at half of the fitted maximal effect.

Turning to `O=C1N(c2ccccc2)c2ccccc2C1(Cc1ccncc1)Cc1ccncc1`, the Potency result is “inactive”.

Consider `O=C(Nc1cn[nH]c1-c1nc2ccc(CN3CCOCC3)cc2[nH]1)NC1CC1`, for which the Potency is 0.122 µM (active).

`Cc1ccn(-c2ccc(-c3ncco3)cc2)c(=O)c1-c1ccc2nc(N)ncc2c1`: the Potency entry was “inactive”.

Take `CC[C@@]1(O)C(=O)OCc2c1cc1n(c2=O)Cc2c-1nc1ccccc1c2/C=N/OC(C)(C)C`: the Potency was 0.0968 µM (active).

As for `Cc1ccc(C(=O)N(CCCN)C(c2nc3cc(Cl)ccc3c(=O)n2Cc2ccccc2)C(C)C)cc1` (configuration not stated), the Potency was 17.2 µM (active).

With `COc1ccc2c(c1OC)C(=O)O[C@@H]2[C@H]1c2c(cc3c(c2OC)OCO3)CCN1C`, the Potency entry is “inactive”.

As for `C[C@@H](Oc1cc(-c2cnn(C3CCNCC3)c2)cnc1N)c1c(Cl)ccc(F)c1Cl`, the Potency was 17.2 µM (active).
